Results on 14 compounds are retold here after PubChem BioAssay.

Activity calls are given as the source filed them. The rule behind the calls is not given here.

This assay in a line: hESC survival regulators, cell-based (AID 493140).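 Note: cells exposed to compounds for four days before counting.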 Conditions: human embryonic stem cell survival screen; hits give high values.
Consider `CCN(CC)Cc1cc(Nc2ccnc3cc(Cl)ccc23)ccc1O`, for which the survival is 6.17 (inactive).

Regarding `CCCCOc1ccc(C(=O)CCN2CCCCC2)cc1`, the survival was 4.92 (inactive).

`COc1ccc(C(=O)c2ccccc2)c(O)c1`: the survival was 3.25 (inactive).

In the case of `CC/C(=C(/CC)c1ccc(O)cc1)c1ccc(O)cc1`, the survival is 3.75 (inactive).

In the case of `CCCCc1ccc2nc(NC(=O)OC)[nH]c2c1`, the survival was 1 (inactive).

On to `CCCCOc1cc(C(=O)NCCN(CC)CC)c2ccccc2n1`, for which the survival was 7.17 (inactive).

Consider `CN1CCC(=C2c3ccccc3Sc3ccccc32)CC1`, for which the survival was 12.3 (inactive).

In the case of `O=C1C(O)=C(O)C(=O)C(O)=C1O`, the survival is 4.75 (inactive).

In the case of `CCCCCCCCNC(C)C(O)c1ccc(SC(C)C)cc1` (centres undefined), the survival is 0.25 (inactive).

In the case of `CC(C)NNC(=O)c1ccncc1`, the survival is 24.2 (inactive).

With `Cc1cc2cc3c(C)cc(=O)oc3c(C)c2o1`, the survival is 6 (inactive).

Take `CCn1cc(C(=O)O)c(=O)c2cc3c(cc21)OCO3`: the survival is 33.2 (inactive).

With `CCCCNc1ccc(C(=O)OCCN(C)C)cc1`, the survival is 12.4 (inactive).

With `CCCCC(CC)CN=C(N)NC(N)=NCCCCCCN=C(N)NC(N)=NCC(CC)CCCC` (centres undefined), the survival is 0.25 (inactive).
